Enrichment ratio data for 86 variants are collected here from a collection of fitness landscapes (doi:10.1126/science.1257360).

The full ranking holds about 140,000 sequences; the median of “enrichment ratio after two sorts for PhoP signalling” is about 0, and the highest 2% start at about 11. The list comes from a sample in which the highest values are over-represented; it also holds similar and randomly drawn sequences.

B1: PhoQ; a variant is named by its letters at X, in order, P23837 (parent)
chain: MKKLLRLFFPLSLRVRFLLATAAVVLVLSLAYGMVALIGYSVSFDKTTFRLLRGESNLFYTLAKWENNKLHVELPENIDKQSPTMTLIYDENGQLLWAQRDVPWLMKMIQPDWLKSNGFHEIEADVNDTSLLLSGDHSIQQQLQEVREDDDDAEMTHSVAVNVYPATSRMPKLTIVVVDTIPVELKSSYMVWSWFIYVLSANLLLVIPLLWVAAWWSLRPIEALAKEVRELEEHNRELLNPATTRELTSLVRNLNRLLKSERERYDKYRTTLTDLTHSLKTPLXXLQXXLRSLRSEKMSVSDAEPVMLEQISRISQQIGYYLHRASMRGGTLLSRELHPVAPLLDNLTSALNKVYQRKGVNISLDISPEISFVGEQNDFVEVMGNVLDNACKYCLEFVEISARQTDEHLYIVVEDDGPGIPLSKREVIFDRGQRVDTLRPGQGVGLAVAREITEQYEGKIVAGESMLGGARMEVIFGRQHSAPKDE

Variants of B1 are the subject of this assay. As to the kind of experiment: enrichment ratio after two sorts for PhoP signalling (ratio (wild type AVST 3.29)); higher = more functional. To be noted: with PhoP (E. coli).
Turning to GWEH, the enrichment ratio was not above 0.25.
Turning to NLWG, the enrichment ratio is not above 0.25.
DHDD: the enrichment ratio is not above 0.25.
Regarding KRSK, the enrichment ratio is not above 0.25.
Turning to APEA, the enrichment ratio was not above 0.25.
On to HQMW, for which the enrichment ratio was not above 0.25.
Take SWMV: the enrichment ratio is not above 0.25.
In the case of KYMV, the enrichment ratio was not above 0.25.
On to SAFA, for which the enrichment ratio was not above 0.25.
Consider SAMV, for which the enrichment ratio worked out at 14.1.
As to STMV, the enrichment ratio turned out to be 12.8.
In the case of KAMA, the enrichment ratio was not above 0.25.
With SAQV, the enrichment ratio is 0.569.
With SAPV the figure was 5.29; with SIWV, not above 0.25.
On to SAMA, for which the enrichment ratio came to 12.3.
As to SPMV, the enrichment ratio was not above 0.25.
As for SIMV, the enrichment ratio turned out to be 13.6.
In the case of ILLG, the enrichment ratio is not above 0.25.
As to KTTK, the enrichment ratio was not above 0.25.
For the variant TRRW, the enrichment ratio is not above 0.25.
For QYNE, the enrichment ratio was not above 0.25.
With MVYP the figure was not above 0.25; with NQPT, not above 0.25; with QHTM, not above 0.25.
On to YDVW, for which the enrichment ratio was not above 0.25.
With KTCA the figure was not above 0.25; with PMGE, not above 0.25.
Regarding SQMV, the enrichment ratio was found to be 22.1.
The figure for SQMW is not above 0.25; for KQMV it is not above 0.25; for YHTC it is not above 0.25.
On to AEFH, for which the enrichment ratio is 1.2.
The figure for AIWH is not above 0.25.
As for AWCH, the enrichment ratio is not above 0.25.
With AEWS the figure was 8.72; with AEWH, 22.3; with ADCC, 4.94.
As for AECF, the enrichment ratio was determined as 2.16.
Consider AECH, for which the enrichment ratio was determined as 16.5.
On to AIIH, for which the enrichment ratio came to 2.68.
The figure for AECC is 16.3; for AEIH it is 60.7; for AHIH it is not above 0.25.
Regarding MYMC, the enrichment ratio was not above 0.25.
For KQLY, the enrichment ratio is not above 0.25.
For MMRL, the enrichment ratio was not above 0.25.
For RHKQ, the enrichment ratio is not above 0.25.
For HNLQ, the enrichment ratio was not above 0.25.
In the case of IHWA, the enrichment ratio was not above 0.25.
As to AEYH, the enrichment ratio is not above 0.25.
With AEMH the figure was 36.8; with AEGP, not above 0.25; with AEQH, not above 0.25.
On to AEGH, for which the enrichment ratio came out at 12.9.
For AEKH, the enrichment ratio is not above 0.25.
Take EVPD: the enrichment ratio was not above 0.25.
The figure for EPIP is not above 0.25; for TGEV it is 26.6.
For TGMG, the enrichment ratio stood at 17.2.
On to YYMV, for which the enrichment ratio is not above 0.25.
Consider NGMS, for which the enrichment ratio is not above 0.25.
Turning to YTMV, the enrichment ratio came out at 12.2.
With QPMV the figure was not above 0.25.
PGMG: the enrichment ratio was not above 0.25.
As for GGEV, the enrichment ratio was not above 0.25.
With NGMG, the enrichment ratio was not above 0.25.
Regarding GGMS, the enrichment ratio came out at 1.56.
For TGMS, the enrichment ratio worked out at 12.8.
In the case of DEEV, the enrichment ratio was not above 0.25.
Regarding PEIA, the enrichment ratio is not above 0.25.
Regarding HVSH, the enrichment ratio is not above 0.25.
With FEHR the figure was not above 0.25; with ENVM, not above 0.25; with LMNE, not above 0.25.
On to WNVD, for which the enrichment ratio is not above 0.25.
RCTL: the enrichment ratio was not above 0.25.
In the case of NGIV, the enrichment ratio was not above 0.25.
Take ICMW: the enrichment ratio is not above 0.25.
The figure for ICMV is 13.2; for NGMD it is not above 0.25; for NGMV it is 14.
With RGMV the figure was not above 0.25; with ICIV, not above 0.25.
As to TGMV, the enrichment ratio was 12.7.
Regarding GGMV, the enrichment ratio was 5.
